DT40 TDP1 no CPT: qHTS for Inhibitors of human tyrosyl-DNA phosphodiesterase 1 (TDP1): qHTS in cells in absence of CPT; actives 15% (n = 420,000); DT40 Tdp1-/- hTDP1 cells, no CPT, ATP luminescence, 48 h; Potency, µM (series often up to 46.2 µM), most hits filed as inhibitors; further: nearly all actives have a fitted effect of over 55% in size
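Stably hTDP1-transfected Tdp1-null chicken DT40 cells were treated with library compounds minus camptothecin and grown for at least 48 hr at 37 °C, after which cellular ATP was quantified by luminescence.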
TGFb inhibitor: inhibitors of TGF-b signaling; HepG2 CAGA-GFP TGF-b/SMAD3 reporter, GFP fluorescence, 18 h; TGF-beta stimulated, 500 pg/mL final; Potency, µM (doses to about 46.1 µM), actives largely listed as inhibitors; actives 1.2% (n = 410,000); AID 588855; further: nearly all actives have a fitted effect of over 65% in size
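Using HEPG2 CAGA-GFP reporter cells at 1000 cells/well, we pinned test compounds, stimulated with recombinant TGF-beta (500 pg/mL final) and measured total well GFP after 18 h.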
TDP1 block: TDP1 (human) enzyme inhibition | actives 0.28% (n = 350,000) | AID 485290 | Potency, µM (highest dose often 130 µM), hits mostly inhibitors | recombinant TDP1, AlphaScreen DNA substrate cleavage; further: nearly all actives have a fitted effect of over 40% in size
Target sequence (Q9NUW8 whole entry, looked up): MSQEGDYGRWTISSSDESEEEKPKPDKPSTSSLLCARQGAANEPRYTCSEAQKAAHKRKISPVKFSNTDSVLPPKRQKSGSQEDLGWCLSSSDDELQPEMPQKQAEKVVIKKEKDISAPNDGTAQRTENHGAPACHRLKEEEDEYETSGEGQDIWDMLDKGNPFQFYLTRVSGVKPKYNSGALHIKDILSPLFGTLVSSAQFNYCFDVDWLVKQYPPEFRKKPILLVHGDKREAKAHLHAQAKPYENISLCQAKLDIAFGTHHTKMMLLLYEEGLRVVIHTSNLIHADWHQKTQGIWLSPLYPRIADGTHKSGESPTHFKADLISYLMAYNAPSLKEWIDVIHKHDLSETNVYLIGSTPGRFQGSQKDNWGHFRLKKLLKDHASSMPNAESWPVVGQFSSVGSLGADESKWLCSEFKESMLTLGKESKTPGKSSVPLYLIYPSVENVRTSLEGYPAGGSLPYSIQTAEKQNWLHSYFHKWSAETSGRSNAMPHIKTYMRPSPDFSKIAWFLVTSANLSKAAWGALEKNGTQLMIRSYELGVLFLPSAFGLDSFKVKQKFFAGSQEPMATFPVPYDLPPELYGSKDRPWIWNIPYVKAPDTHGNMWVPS
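Here, a 5' biotin and 3' phosphotyrosine-FITC DNA oligonucleotide reports Tdp1 activity: intact substrate bridges AlphaScreen beads, while cleavage leaves a 3' phosphate and drops signal. All incubations at room temperature.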
HepG2 tox: kills HepG2 cells in TGF-b inhibitor counter-screen; Potency, µM (series often up to 46.1 µM), hits mostly cytotoxic; actives 0.76% (n = 410,000); HepG2 CAGA-GFP viability, ATP luminescence, 18 h
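CellTiter-Glo luminescence gave cytotoxicity after 18 hours at 37 degrees C. The cells were HepG2 CAGA-GFP in 1% FBS DMEM, stimulated with 500 pg/mL TGF-beta after compound addition. %Activity was normalised to no-cell wells (complete cell-killing) and DMSO (no toxicity), and curves were fitted and classified.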
IL1B secr inh: inflammasome signaling inhibition, IL-1 beta readout; activity change, % at 57.5 µM; AID 743279; THP-1 LPS/ATP IL-1B secretion, AlphaLISA, 16 h; active compounds read low; actives 4.7% (n = 360,000); in the data active means activity change below about -50%; inconclusive means mostly about -30% to -49%
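Secreted IL-1B measured by AlphaLISA bead assay after 16 h compound exposure of THP-1 cells; compounds (final up to 57.5 uM) added 1 h before LPS (250 ng/mL) and ATP (1.25 mM) stimulation; lower signal means less secretion.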
TDP1 cell CPT: DT40-hTDP1 cell growth loss with CPT; chicken DT40 Tdp1-/-;hTDP1 cells + 20 nM CPT, ATP luminescence, 48 h; Potency, µM (titrated, usually from 46.2 µM), actives largely listed as inhibitors; actives 12% (n = 420,000); further: nearly all actives have a fitted effect of over 55% in size
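Cell growth measured by CellTiter-Glo luminescence after a minimum 48 h, 37 C compound exposure with 20 nM CPT in Tdp1-knockout DT40 cells stably expressing hTDP1, seeded 400/well; qHTS titration format.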
Hits are given with their value; – = inactive; ? = inconclusive; · = no result given; [ ] = remark or other dose. Only some compounds are listed: those with a hit (about 18% of all), similar ones and a draw of the others. Unless noted, the call rests on the fitted dose curve; in most records, active means well fitted curve in the direction sought with a large enough effect; inconclusive means small, poorly fitted or top-dose-only effect, or another doubt; inactive means no such curve, though single readings can be large; an effect the other way counts as inactive or inconclusive.

SMILES | DT40 TDP1 no CPT | TGFb inhibitor | TDP1 block | HepG2 tox | IL1B secr inh | TDP1 cell CPT
COc1cccc(C2C(C(=O)Nc3ccc(Cl)cc3)=C(C)Nc3nc4ccccc4n32)c1OC (stereo not drawn) | ? | ? | – | – | · | 21µM
COc1cccc(Cn2c(=O)c(-c3cccs3)nc3cnc(N4CCNCC4)nc32)c1 | 18.4µM | · | · | · | · | ?
O=S(=O)(c1ccccc1)C1Cc2ccccc2C1Cl (stereo not drawn) | – | – | · | – | – | –
CC(C)[C@@H](CC(=O)N[C@@H]1CCCC[C@H]1C(=O)N[C@H](CC(=O)N[C@@H](CCC(=O)O)CC(=O)O)Cc1c[nH]c2ccccc12)NC(=O)C[C@H](Cc1ccccc1)NC(=O)[C@@H]1CNCC[C@H]1N | · | · | – | · | · | ·
c1ccc(C(OC2CCCN(CCc3ccc4c(c3)OCO4)C2)c2ccccc2)cc1 (stereo not drawn) | · | · | – | · | · | ·
COc1cccc(NC(=O)c2oc3ccccc3c2NC(=O)C23CC4CC(CC(C4)C2)C3)c1 | – | – | – | – | · | –
CCN(c1ccccc1)S(=O)(=O)c1cccc(C(=O)NCC(c2cccs2)N(C)C)c1 (stereo not drawn) | 20.6µM | – | – | – | – | ?
CC1CC(C)(C)CC2(C1)NC(=O)N(CC(=O)N1CCN(S(=O)(=O)c3cccc(Cl)c3Cl)CC1)C2=O (stereo not drawn) | ? | ? | · | – | – | 18.4µM
Cc1ccc(C)c(Nc2nc3c(S(=O)(=O)c4ccccc4)nnn3c3ccccc23)c1 | ? | – | – | – | – | –
COc1cc2c(cc1OC)C1C/C(=N\O)C(CC(C)C)CN1CC2 (stereo not drawn) | 21µM | – | – | – | – | ?
Cc1ccc(C)c(S(=O)(=O)N2CCCCC2CCNC(=O)C(=O)NCc2cccnc2)c1 (stereo not drawn) | ? | ? | – | – | – | ?
CCOc1ccc(C(=O)Nc2cccc(-c3cc4ccccc4oc3=O)c2)cc1[N+](=O)[O-] | 23.1µM | – | – | – | – | 23.1µM
COc1ccc(/C=C/C(=O)N2CCCc3ccccc32)c(OC)c1 | ? | – | · | – | ? | ?
CC1=Nc2ccccc2N=C(NC(=O)CSc2nnnn2-c2ccccc2)C1c1ccccc1 (stereo not drawn) | 29µM | ? | – | – | – | ?
Cc1cc(C)cc(CC(Cc2nc3ccccc3[nH]2)c2nc3ccccc3[nH]2)c1 (stereo not drawn) | 25.9µM | ? | – | – | -69.3 | ?
O=C(/C=C/c1ccccc1)NC(NC(=S)Nc1ccc(Cl)cc1)C(Cl)(Cl)Cl (stereo not drawn) | 5.2µM | ? | – | – | ? | 16µM
CC(=O)/C=C\C1[C@]2(C)CCCC(C)(C)C2CC[C@@]1(C)O (stereo partly drawn) | – | · | – | · | · | –
Cc1nn2c(-c3cccc(NC(=O)CN4CCOCC4)c3)nnc2c2ccccc12 | 12.6µM | – | · | – | · | 29.1µM
CCCCNc1nc2c(c(=O)n(Cc3ccc(Cl)c(Cl)c3)c(=O)n2C)n1C | 29µM | ? | · | – | · | ?
CCOc1ccc(C(C(=O)NC2CCCC2)N(Cc2ccccc2)C(=O)c2nsc(Cl)c2Cl)cc1 (stereo not drawn) | 18µM | ? | – | – | ? | 21µM
COc1ccc(Cn2c(C)nc3c(c(=O)c4ccccc4n3C)c2=O)cc1 | ? | – | – | – | – | –
CN(C)CCCN(C(=O)c1sc2ccccc2c1Cl)c1nc2c(F)cccc2s1 | ? | – | – | – | – | –
COc1ccc(-c2[nH]nc3nc(N4CCN(C(=O)c5ccoc5)CC4)cc(C(F)(F)F)c23)cc1 | 8.2µM | ? | · | – | – | 8.2µM
CCNc1nc(NC(C)C)nc(SCCOC(=O)c2ccccc2)n1 | ? | – | – | – | – | 15µM
COc1ccc(CCN2CC(C(=O)N3CCCCCC3)CCC2=O)cc1 (stereo not drawn) | – | – | – | – | – | –
SMILES | DT40 TDP1 no CPT | TGFb inhibitor | TDP1 block | HepG2 tox | IL1B secr inh | TDP1 cell CPT
NC(=NCCc1c[nH]c2ccccc12)NC(=O)c1ccc(Cl)cc1 | – | ? | – | – | – | ?
Nc1nc(NC(=O)c2ccc(F)cc2)ns1 | – | – | · | – | -73 | –
Cc1cc2c(n1-c1ccc(C(=O)NCc3ccc(OC(C)C)cc3)cc1)CCCC2 | 16µM | ? | – | – | · | 26µM
CC(O)(c1ccc(F)c(F)c1)c1nc(-c2cccc(C(=O)O)c2)cs1 (stereo not drawn) | – | – | · | – | – | –
Cc1occc1-c1nnc(SCC(=O)Nc2ccc(F)cc2)n1Cc1ccccc1 | ? | – | – | – | -80 | ?
COc1cc([C@@H]2c3cc4c(cc3[C@@H](OC3OC5COC(C)OC5C(O)C3O)[C@H]3COC(=O)[C@H]23)OCO4)cc(OC)c1O (stereo partly drawn) | · | · | – | · | · | ·
O=C(c1ccc(S(=O)(=O)Nc2ccc(F)cc2)cc1)N1CCN(c2ccccn2)CC1 | 18µM | ? | – | – | -54 | ?
CCOC(=O)C1(Cc2cccc(OC)c2)CCN(Cc2cccc(OC)c2O)CC1 | 20.6µM | – | – | – | ? | 23.1µM
COc1cccc(S(=O)(=O)N(C)C[C@@H]2OCc3cnnn3CCCC(=O)N([C@@H](C)CO)C[C@H]2C)c1 | – | – | · | – | – | –
Cc1cc(C)nc(SCC(=O)Nc2nonc2N)n1 | – | – | – | – | – | –
COc1ccc(NC(=O)Nc2nnc(-c3ccncc3)s2)cc1 | 23µM | ? | – | – | -90 | 23µM
Cc1nc2sc3c(c2c(=O)n1NC(=O)CCBr)CCCC3 | 18µM | – | – | – | – | 18µM
Cc1ccc(CNC(=O)c2c(Nc3ccccc3C)sc(C(=O)c3ccc(F)cc3)c2N)cc1 | 15µM | 18µM | – | 16µM | · | ?
COc1cc(C(=O)Nc2ccc3c(c2)ncn3C)cc(OC)c1OC | 2.91µM | – | · | – | – | 4.11µM
CCc1nc2ccc(C(=O)NCCC(C)C)cn2c1N(C)Cc1ccc(OC)cc1 | 16µM | – | · | – | – | ?
COc1cccc(N2CCN(C(=O)CCNS(=O)(=O)c3ccc4c(c3)c(=O)n(C)c(=O)n4C)CC2)c1 | – | – | – | – | – | –
CCc1nnc(NC(=O)C2CCN(c3ncnc4sc(C)c(C)c34)CC2)s1 | – | – | – | – | – | –
Cc1cc(C)cc(-n2ncc3c2CCCC3NC(=O)c2cc(C)n(C)n2)c1 (stereo not drawn) | ? | ? | – | – | – | ?
COc1ccc(C2c3ccc(O)cc3Oc3ncn4nc(-c5ccccn5)nc4c32)cc1OC (stereo not drawn) | 18.4µM | – | · | – | – | 23.1µM
CCOC(=O)C1CCN(CC(O)COc2ccc(C(C)(C)CC)cc2)CC1 (stereo not drawn) | 18µM | ? | – | – | ? | 16µM
CC(=O)c1sc(NC(=O)C=C(C)C)nc1C | – | – | – | – | – | –

Bioassay records as filed in PubChem.
